# Data taken from PMC7862700, “An all-to-all approach to the identification of sequence-specific readers for epigenetic DNA modifications on cytosine”.
# Tests used:
# Assay in all cases: DAPPL (digital affinity profiling via proximity ligation, sequencing); 10 mM Tris-HCl pH 7.5, 50 mM NaCl, 1 mM DTT, 4% glycerol, room temperature, 30 min; GST-TFs on glutathione beads, 16-mer random dsDNA library, 0.1% formaldehyde crosslink after washing; high values mean tight binding
# Conditions in all cases: protein: recombinant; tags: N-terminal GST; dsDNA, one strand shown
# [1] = biological target: T1, FLI1 (Homo sapiens, UniProt Q01543 1-452)
# T1 sequence: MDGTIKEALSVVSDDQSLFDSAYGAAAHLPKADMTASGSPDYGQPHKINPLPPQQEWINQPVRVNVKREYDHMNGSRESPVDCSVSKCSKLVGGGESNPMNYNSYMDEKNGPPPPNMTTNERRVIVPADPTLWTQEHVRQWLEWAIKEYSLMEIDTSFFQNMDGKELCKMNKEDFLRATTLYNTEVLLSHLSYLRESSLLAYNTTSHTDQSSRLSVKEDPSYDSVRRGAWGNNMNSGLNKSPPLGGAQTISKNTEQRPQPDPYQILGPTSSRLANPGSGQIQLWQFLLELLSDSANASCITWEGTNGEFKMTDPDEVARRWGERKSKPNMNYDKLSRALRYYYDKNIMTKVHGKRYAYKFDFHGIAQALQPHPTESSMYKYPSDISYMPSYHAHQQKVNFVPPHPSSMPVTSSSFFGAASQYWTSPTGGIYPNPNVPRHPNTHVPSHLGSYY
# In short: (§1)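 Binding signal is defined as a hexamer's read frequency for one factor over its frequency for the tag-only sample. To obtain reads, GST-fused human transcription factors were expressed in yeast, captured on glutathione beads, barcoded with DNA and pooled with that sample. Pools met 200 nmole of a 16-mer random double-stranded DNA library in Tris/NaCl/DTT/glycerol buffer for 30 min at room temperature before washing, 0.1% formaldehyde crosslinking, proximity ligation (BsaI/T4 ligase, 1 h, 37 °C), PCR and Illumina NextSeq500 sequencing.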
# [2] = biological target: T2, ELK1 (Homo sapiens, UniProt P19419 1-428)
# T2 sequence: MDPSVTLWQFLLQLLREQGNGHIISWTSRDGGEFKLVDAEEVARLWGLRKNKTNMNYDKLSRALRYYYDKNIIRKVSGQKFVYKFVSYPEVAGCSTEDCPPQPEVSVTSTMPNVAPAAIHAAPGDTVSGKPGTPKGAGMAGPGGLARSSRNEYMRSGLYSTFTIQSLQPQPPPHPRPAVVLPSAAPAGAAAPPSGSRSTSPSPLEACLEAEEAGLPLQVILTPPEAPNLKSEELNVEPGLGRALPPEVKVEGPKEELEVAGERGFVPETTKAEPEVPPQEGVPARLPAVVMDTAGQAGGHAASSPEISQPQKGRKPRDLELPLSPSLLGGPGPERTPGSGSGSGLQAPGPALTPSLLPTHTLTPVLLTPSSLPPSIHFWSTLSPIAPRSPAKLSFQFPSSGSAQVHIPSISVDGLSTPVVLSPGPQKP
# In short: as §1
# [3] = biological target: T3, GABPA (Homo sapiens, UniProt Q06546 1-454)
# T3 sequence: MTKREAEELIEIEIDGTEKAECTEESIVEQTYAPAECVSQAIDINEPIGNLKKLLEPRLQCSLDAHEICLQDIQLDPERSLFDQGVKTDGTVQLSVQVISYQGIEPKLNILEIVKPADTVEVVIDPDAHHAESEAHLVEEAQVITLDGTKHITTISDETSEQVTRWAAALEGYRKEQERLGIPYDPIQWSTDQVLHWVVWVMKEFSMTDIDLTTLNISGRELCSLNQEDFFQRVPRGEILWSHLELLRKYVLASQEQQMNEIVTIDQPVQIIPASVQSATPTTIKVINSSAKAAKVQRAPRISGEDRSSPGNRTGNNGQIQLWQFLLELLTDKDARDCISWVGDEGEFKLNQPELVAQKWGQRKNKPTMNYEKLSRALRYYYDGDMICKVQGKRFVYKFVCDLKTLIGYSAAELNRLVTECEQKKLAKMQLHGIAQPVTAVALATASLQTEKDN
# In short: as §1
# [4] = biological target: T4, ERG (Homo sapiens, UniProt P11308 1-479)
# T4 sequence: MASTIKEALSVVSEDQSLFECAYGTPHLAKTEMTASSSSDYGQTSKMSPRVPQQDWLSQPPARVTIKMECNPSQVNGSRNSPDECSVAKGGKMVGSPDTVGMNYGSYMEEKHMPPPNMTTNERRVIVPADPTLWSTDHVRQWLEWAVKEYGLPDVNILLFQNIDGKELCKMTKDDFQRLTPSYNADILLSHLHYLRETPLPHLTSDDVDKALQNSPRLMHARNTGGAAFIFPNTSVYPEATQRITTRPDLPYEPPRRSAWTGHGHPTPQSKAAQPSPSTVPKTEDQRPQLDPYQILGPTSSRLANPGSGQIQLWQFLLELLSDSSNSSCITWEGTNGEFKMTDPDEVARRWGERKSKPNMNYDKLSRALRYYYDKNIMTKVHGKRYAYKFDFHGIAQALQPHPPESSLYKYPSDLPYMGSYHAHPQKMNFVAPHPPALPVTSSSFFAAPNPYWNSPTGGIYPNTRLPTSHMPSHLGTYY
# In short: as §1
# [5] = biological target: ELF1 (Homo sapiens, UniProt P32519 1-619)
# In short: as §1
# [6] = biological target: T5, EHF (Homo sapiens, UniProt Q9NZC4 1-300)
# T5 sequence: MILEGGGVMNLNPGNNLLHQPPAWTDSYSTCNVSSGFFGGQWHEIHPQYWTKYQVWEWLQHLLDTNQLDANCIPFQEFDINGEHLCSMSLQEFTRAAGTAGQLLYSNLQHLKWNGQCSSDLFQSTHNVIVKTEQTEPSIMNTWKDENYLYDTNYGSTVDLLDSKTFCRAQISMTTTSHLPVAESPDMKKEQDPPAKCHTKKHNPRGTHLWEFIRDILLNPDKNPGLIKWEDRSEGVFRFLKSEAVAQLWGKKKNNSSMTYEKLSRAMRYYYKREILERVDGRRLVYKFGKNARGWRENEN
# In short: as §1
# [7] = biological target: SPI1 (Homo sapiens, UniProt P17947 1-270)
# In short: as §1
# [8] = biological target: SPIB (Homo sapiens, UniProt Q01892 1-262)
# In short: as §1
# [9] = biological target: T6, ELK3 (Homo sapiens, UniProt P41970 1-407)
# T6 sequence: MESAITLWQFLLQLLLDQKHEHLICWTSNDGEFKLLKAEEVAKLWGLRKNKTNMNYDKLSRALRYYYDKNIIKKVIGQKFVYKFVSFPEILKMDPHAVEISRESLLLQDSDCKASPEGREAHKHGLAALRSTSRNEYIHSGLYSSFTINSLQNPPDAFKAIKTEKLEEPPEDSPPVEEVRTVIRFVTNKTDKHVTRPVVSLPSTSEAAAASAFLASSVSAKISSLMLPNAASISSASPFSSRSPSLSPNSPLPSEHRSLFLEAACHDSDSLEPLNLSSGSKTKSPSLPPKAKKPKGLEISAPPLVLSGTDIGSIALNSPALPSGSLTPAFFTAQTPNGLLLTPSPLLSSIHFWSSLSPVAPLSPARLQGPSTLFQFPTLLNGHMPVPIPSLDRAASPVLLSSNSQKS
# In short: as §1
# Chain of ELF1 (P32519 whole entry): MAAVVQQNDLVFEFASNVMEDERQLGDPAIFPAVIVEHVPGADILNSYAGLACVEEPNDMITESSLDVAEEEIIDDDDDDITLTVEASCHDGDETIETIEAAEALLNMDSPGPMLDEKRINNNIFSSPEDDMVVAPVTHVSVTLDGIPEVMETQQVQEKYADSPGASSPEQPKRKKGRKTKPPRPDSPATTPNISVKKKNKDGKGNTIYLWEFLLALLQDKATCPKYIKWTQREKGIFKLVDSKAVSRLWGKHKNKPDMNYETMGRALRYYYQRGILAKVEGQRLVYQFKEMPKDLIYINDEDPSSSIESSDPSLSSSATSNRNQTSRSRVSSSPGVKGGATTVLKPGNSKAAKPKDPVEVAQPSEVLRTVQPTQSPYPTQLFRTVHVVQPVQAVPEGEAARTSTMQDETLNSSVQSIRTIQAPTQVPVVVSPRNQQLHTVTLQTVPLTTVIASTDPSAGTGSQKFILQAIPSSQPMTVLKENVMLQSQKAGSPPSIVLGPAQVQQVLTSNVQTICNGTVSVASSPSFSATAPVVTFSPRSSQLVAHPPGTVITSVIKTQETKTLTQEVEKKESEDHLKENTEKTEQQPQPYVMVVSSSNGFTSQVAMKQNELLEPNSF
# Chain of SPIB (Q01892 whole entry): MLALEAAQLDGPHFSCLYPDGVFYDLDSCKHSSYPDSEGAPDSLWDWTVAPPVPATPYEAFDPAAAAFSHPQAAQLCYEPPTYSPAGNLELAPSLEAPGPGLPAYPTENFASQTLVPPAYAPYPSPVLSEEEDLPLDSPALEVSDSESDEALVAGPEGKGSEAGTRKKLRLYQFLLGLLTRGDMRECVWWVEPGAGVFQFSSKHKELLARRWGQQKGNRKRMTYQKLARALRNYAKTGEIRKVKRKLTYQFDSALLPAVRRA
sequence,measurement,setting,value
GATGGC,binding signal,[1],"1.27 fold enrichment (6-mer frequency, TF over GST control)"
same,binding signal,[2],"1.36 fold enrichment (6-mer frequency, TF over GST control)"
same,binding signal,[3],"1.34 fold enrichment (6-mer frequency, TF over GST control)"
same,binding signal,[4],"1.3 fold enrichment (6-mer frequency, TF over GST control)"
same,binding signal,[5],"1.34 fold enrichment (6-mer frequency, TF over GST control)"
same,binding signal,[6],"1.33 fold enrichment (6-mer frequency, TF over GST control)"
same,binding signal,[7],"1.37 fold enrichment (6-mer frequency, TF over GST control)"
same,binding signal,[8],"1.41 fold enrichment (6-mer frequency, TF over GST control)"
same,binding signal,[9],"1.19 fold enrichment (6-mer frequency, TF over GST control)"
